Test results reported in PubChem BioAssay (EPA / NIEHS).
Active and inactive are the calls of the source. The calls were made as follows: active = hit-call score of the fitted dose curve at least 0.9, where 1 is the maximum; inactive = score below 0.9.

Experiments:
[1] = ATG_CRE_CIS: Attagene CIS-FACTORIAL HepG2 Assay for human cAMP Responsive Element (CRE) binding protein 3 (AID 2282926); conditions: HepG2 CRE cis-reporter, Attagene multiplexed mRNA; actives raise or lower the signal
Method in brief: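 Liver-derived HepG2, transfected with a CRE-containing reporter panel, exposed 24 h; transcript levels sized and quantified by capillary electrophoresis of labelled amplicons; signal changes either way referenced to vehicle.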

[2] = biological target: CCAAT/enhancer-binding protein beta (Homo sapiens) (UniProt P17676); assay: ATG_C_EBP_CIS: Attagene CIS-FACTORIAL HepG2 Assay for human CCAAT/Enhancer Binding Protein (C/EBP) beta (AID 2282927); conditions: HepG2 Attagene cis-factorial transcription factor reporter; actives raise or lower the signal
Sequence of CCAAT/enhancer-binding protein beta (Homo sapiens) (P17676 whole entry, looked up): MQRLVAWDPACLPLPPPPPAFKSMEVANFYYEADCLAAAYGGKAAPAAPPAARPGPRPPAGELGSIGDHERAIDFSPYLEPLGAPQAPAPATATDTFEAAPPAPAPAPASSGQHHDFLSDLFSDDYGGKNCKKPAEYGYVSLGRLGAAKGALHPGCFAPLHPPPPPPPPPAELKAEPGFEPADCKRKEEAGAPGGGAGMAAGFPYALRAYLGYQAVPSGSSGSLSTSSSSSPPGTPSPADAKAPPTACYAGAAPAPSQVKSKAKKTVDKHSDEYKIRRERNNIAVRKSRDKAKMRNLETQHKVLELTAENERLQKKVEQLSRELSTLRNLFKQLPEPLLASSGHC
Method in brief: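 Transiently transfected HepG2 (MRTU library, endogenous TF-driven promoters); 24 h dosing; total RNA → oligo(dT) RT → PCR → 6-FAM primer extension → HpaI digest → CE; fit bidirectionally vs DMSO.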

[3] = ATG_CMV_CIS: Attagene CIS-FACTORIAL HepG2 Assay for human CMV (Internal Marker) (AID 2282928); conditions: HepG2 CMV promoter reporter, transcription factor profiling; actives raise or lower the signal;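 also: endpoint acts as a background internal control marker rather than a target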
Method in brief: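 24 h chemical treatment, HepG2 with transient multi-reporter transfection; RNA → oligo(dT) RT → PCR → 6-FAM extension → HpaI digest → CE fluorescence. Bidirectional fit, DMSO negative control.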

[4] = ATG_DR4_LXR_CIS: Attagene CIS-FACTORIAL HepG2 Assay for human Liver X Receptor (LXR), DR4 submotif (AID 2282929); conditions: HepG2 Attagene DR4 cis-reporter, mRNA transcription; actives raise or lower the signal
Method in brief: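 After transient transfection with multiplexed cis-promoter reporter units, HepG2 cells received test chemicals for 24 h. Reporter mRNA induction, detected by fluorescence after RT-PCR and capillary electrophoresis, was scored relative to DMSO.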

[5] = biological target: Aryl hydrocarbon receptor (Homo sapiens) (UniProt P35869); assay: ATG_Ahr_CIS: Attagene CIS-FACTORIAL HepG2 Assay for human Aryl Hydrocarbon Receptor (Ahr) (AID 2282930); conditions: HepG2 AhR cis-factorial reporter transcription; actives raise or lower the signal
Sequence of Aryl hydrocarbon receptor (Homo sapiens) (P35869 whole entry, looked up): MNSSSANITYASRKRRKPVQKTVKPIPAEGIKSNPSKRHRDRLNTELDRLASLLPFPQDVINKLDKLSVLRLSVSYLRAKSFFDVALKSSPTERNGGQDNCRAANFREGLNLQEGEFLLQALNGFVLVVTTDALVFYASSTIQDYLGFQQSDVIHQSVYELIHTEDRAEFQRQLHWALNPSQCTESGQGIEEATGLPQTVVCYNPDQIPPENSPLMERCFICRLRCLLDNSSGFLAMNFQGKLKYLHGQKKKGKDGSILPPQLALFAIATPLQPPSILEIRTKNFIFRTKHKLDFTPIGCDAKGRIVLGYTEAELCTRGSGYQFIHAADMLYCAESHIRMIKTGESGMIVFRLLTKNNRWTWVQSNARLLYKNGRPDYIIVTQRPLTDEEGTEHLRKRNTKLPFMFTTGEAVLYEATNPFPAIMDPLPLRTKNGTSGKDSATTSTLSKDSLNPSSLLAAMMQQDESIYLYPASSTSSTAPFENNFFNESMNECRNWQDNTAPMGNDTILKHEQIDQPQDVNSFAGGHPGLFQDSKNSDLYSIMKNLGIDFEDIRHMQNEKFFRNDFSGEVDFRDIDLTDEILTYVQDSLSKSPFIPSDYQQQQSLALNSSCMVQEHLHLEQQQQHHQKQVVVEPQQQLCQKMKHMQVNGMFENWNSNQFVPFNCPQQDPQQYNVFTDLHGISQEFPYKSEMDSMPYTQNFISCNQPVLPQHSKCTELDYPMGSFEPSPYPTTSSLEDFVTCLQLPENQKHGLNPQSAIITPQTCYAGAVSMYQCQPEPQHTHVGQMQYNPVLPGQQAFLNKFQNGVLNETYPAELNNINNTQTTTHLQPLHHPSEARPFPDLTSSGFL
Method in brief: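 Read-out: reporter mRNA quantified by RT-PCR with fluorescent primer extension and capillary electrophoresis. Human HepG2 liver cells carried transfected cis-promoter reporter units and were exposed to chemical for 24 h; gain or loss fitted relative to DMSO.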

[6] = ATG_AP_1_CIS: Attagene CIS-FACTORIAL HepG2 Assay for human Activator Protein 1 (AP-1) (AID 2282931); conditions: HepG2 Attagene cis-factorial AP-1 reporter mRNA; actives raise or lower the signal
Method in brief: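 After 24 h incubation with test chemical, RNA from transfected HepG2 cells was reverse-transcribed, amplified, fluorescently labelled and digested before capillary electrophoresis. Reporters were driven by cis-regulatory promoters; activity fitted bidirectionally versus DMSO.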

[7] = ATG_AP_2_CIS: Attagene CIS-FACTORIAL HepG2 Assay for human Activator Protein 2 (AP-2) (AID 2282932); conditions: HepG2 AP-2 cis-reporter, Attagene transcription factor profiling; actives raise or lower the signal
Method in brief: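 Read-out: fluorescent reporter mRNA via RT-PCR and capillary electrophoresis, 24 h post-dose in transiently transfected HepG2. Endogenous factors drive cis-promoter reporters; gain or loss of signal fitted bidirectionally against DMSO.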

[8] = ATG_BRE_CIS: Attagene CIS-FACTORIAL HepG2 Assay for human Bone Morphogenetic Protein (BMP) Response Element (BRE) (AID 2282933); conditions: HepG2 BMP response element reporter, Attagene transcription factor profiling; actives raise or lower the signal
Method in brief: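 Endogenous transcription factor activity at a BMP response element was monitored in transfected HepG2 cells 24 h after dosing. Fluorescent RT-PCR products were resolved by capillary electrophoresis, and activity was fitted in both directions versus DMSO.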

[9] = biological target: Retinoic acid receptor alpha (Homo sapiens) (UniProt P10276); assay: ATG_DR5_RAR_CIS: Attagene CIS-FACTORIAL HepG2 Assay for human Retinoic Acid Receptor Alpha (RARE), DR5 submotif (AID 2282934); conditions: HepG2 Attagene cis-factorial RARE DR5 reporter, mRNA; actives raise or lower the signal;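 as to AC50: reporter responds to endogenous RAR alpha beta and gamma in HepG2 not RARA alone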
Sequence of Retinoic acid receptor alpha (Homo sapiens) (P10276 whole entry, looked up): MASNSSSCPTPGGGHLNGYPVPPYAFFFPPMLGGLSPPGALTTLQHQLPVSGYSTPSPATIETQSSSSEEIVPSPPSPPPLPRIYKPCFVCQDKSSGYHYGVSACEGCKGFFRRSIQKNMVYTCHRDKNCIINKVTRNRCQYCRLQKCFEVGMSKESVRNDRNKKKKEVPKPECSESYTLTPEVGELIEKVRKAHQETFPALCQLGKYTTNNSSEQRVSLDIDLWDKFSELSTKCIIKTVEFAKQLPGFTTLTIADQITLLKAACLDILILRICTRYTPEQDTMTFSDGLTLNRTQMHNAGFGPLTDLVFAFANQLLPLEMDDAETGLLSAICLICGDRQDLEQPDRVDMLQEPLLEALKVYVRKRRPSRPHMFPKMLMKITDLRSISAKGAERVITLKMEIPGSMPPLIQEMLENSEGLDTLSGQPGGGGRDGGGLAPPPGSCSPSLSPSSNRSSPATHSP
Method in brief: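 Read-out: DR5-driven reporter transcript measured by RT-PCR, 6-FAM primer extension, HpaI digest and capillary electrophoresis. Human HepG2 liver cells carry transiently transfected cis-element reporter constructs; dosing lasts 24 h. Gain or loss of signal fitted against DMSO baseline.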

[10] = biological target: Transcription factor E2F1 (Homo sapiens) (UniProt Q01094); assay: ATG_E2F_CIS: Attagene CIS-FACTORIAL HepG2 Assay for human E2F Transcription Factor 1 (AID 2282935); conditions: HepG2 Attagene cis-reporter, E2F reporter RNA transcripts; actives raise or lower the signal
Sequence of Transcription factor E2F1 (Homo sapiens) (Q01094 whole entry, looked up): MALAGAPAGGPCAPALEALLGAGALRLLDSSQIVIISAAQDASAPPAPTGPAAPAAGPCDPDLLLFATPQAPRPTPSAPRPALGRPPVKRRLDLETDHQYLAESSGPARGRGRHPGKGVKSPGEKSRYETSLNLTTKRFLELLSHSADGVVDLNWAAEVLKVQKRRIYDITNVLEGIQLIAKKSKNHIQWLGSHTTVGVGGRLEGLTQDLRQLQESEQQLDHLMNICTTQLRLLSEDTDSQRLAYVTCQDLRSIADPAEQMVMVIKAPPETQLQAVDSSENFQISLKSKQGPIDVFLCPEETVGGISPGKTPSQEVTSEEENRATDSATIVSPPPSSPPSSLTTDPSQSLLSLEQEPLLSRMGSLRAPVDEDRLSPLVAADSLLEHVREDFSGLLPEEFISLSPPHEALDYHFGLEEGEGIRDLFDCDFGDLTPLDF
Method in brief: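 Transient MRTU transfection of HepG2; 24 h compound exposure; RNA → oligo(dT) RT → PCR → FAM label → HpaI cut → CE fluorescence. Gain/loss of signal fit against DMSO.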

[11] = ATG_E_Box_CIS: Attagene CIS-FACTORIAL HepG2 Assay for human Enhancer Box (E-box) (AID 2282936); conditions: HepG2 E-box cis-reporter transcription, actives raise or lower the signal
Method in brief: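 Transiently transfected HepG2, endogenous TF-driven reporters, 24 h dosing. Readout: RT-PCR plus capillary electrophoresis of fluorescent reporter fragments. Gain or loss of signal fitted bidirectionally against DMSO baseline.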

[12] = ATG_M_61_CIS: Attagene CIS-FACTORIAL HepG2 Assay for M61 Transcription Factor (Internal Marker) (AID 2282937); conditions: HepG2 Attagene CIS-FACTORIAL M61 internal marker reporter; actives raise or lower the signal
Method in brief: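 Using transiently transfected HepG2 liver cells, reporter transcript levels were assessed 24 h post-dosing by RT-PCR and capillary electrophoresis. Changes in either direction were fitted relative to DMSO controls.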

[13] = ATG_EGR_CIS: Attagene CIS-FACTORIAL HepG2 Assay for human Early Growth Response 1 (EGR1) (AID 2282938); conditions: HepG2 Attagene CIS-FACTORIAL EGR reporter mRNA; actives raise or lower the signal
Method in brief: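 Fluorescent capillary-electrophoresis signal of reporter cDNA fragments serves as read-out. HepG2 cells bear transiently transfected cis-promoter reporter units and are exposed 24 h; gain- or loss-of-signal is fitted against DMSO.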

[14] = APR_HepG2_MicrotubuleCSK_72hr: Apredica 72-hour HepG2 Assay for Microtubule CSK Stabilty (AID 2282919); conditions: HepG2 microtubule cytoskeleton, high-content imaging, actives raise or lower the signal
Method in brief: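 HepG2, 72 hr cmpd exposure, 0.39–200 uM (10 pts, duplicate), 0.5% DMSO. 3.7% formaldehyde fix, 0.5% Triton perm, anti-alpha-tubulin/Cy5 plus Hoechst. HCS fluorescence intensity; bidirectional fit vs DMSO baseline; taxol as positive control.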

[15] = APR_HepG2_P-H2AX_24hr: Apredica 24-hour HepG2 Assay for H2AX Phosphorylation (AID 2282920); conditions: high-content imaging, actives raise or lower the signal
Method in brief: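 Human HepG2 liver cells, treated 24 hr with test chemicals (0.39–200 uM, final DMSO 0.5% v/v), are fixed and co-stained for phospho-H2A.x and c-Jun with Hoechst. Imaged intensity is fitted in both directions against DMSO controls.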

[16] = APR_HepG2_StressKinase_72hr: Apredica 72-hour HepG2 Assay for Stress Kinase (AID 2282921); conditions: HepG2 stress kinase (phospho-c-Jun) imaging, actives raise or lower the signal
Method in brief: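 Phospho-c-Jun immunofluorescence measured by high-content imaging at 20x, six fields per well; bidirectional curve fitting against DMSO as baseline. Dosing: 0.39–200 uM, 72 h, 0.5% DMSO final.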

[17] = APR_HepG2_StressKinase_24hr: Apredica 24-hour HepG2 Assay for Stress Kinase (AID 2282922); conditions: HepG2 stress kinase (phospho-c-Jun) imaging, actives raise or lower the signal
Method in brief: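 Read-out: phospho-c-Jun immunofluorescence (Cy3 secondary) quantified by high-content imaging at 20x, nuclei defined by Hoechst 33342. Human HepG2 liver cells dosed 24 hr, 0.39–200 uM, DMSO 0.5% v/v; gain or loss of signal fitted relative to DMSO.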

[18] = APR_HepG2_MitoMass_72hr: Apredica 72-hour HepG2 Assay for Mitochondrial Mass (AID 2282924); conditions: high-content imaging, actives raise or lower the signal;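 also: MitoTracker Red CMXRos stain intensity per cell imaged as mitochondrial mass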
Method in brief: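 Read-out: MitoTracker Red fluorescence intensity from automated imaging (20x, six fields per well) in human HepG2 liver cells. Dosing ran 72 hr, 0.39–200 uM, 0.5% DMSO; bidirectional curve fitting versus DMSO baseline.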

[19] = APR_HepG2_NuclearSize_72hr: Apredica 72-hour HepG2 Assay for Nuclear Size (AID 2282925); conditions: high-content imaging, actives raise or lower the signal
Method in brief: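 Read-out: nuclear diameter from Hoechst 33342 images (ArrayScan, 20x, six fields/well), via cell-cycle image analysis. HepG2 were dosed 0.39–200 uM for 72 hr in 0.5% DMSO. Bidirectional fit relative to DMSO.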

Measured: AC50

CCCCC(CC)C(=O)Cl (stereo unspecified)
not listed: [14] | [15] | [16] | [17] | [18] | [19]
inactive: all other assays above

CCCCOC(=O)COC(=O)c1ccccc1C(=O)OCCCC
not listed: [14] | [15] | [16] | [17] | [18] | [19]
inactive: all other assays above

CCCCCCCCCCCCc1cccc(S(=O)(=O)O)c1
active: [4] 30 µM | [9] 39.8 µM
not listed: [5] | [12] | [13]
inactive: all other assays above

Cc1cc(C(F)(C(F)(F)F)C(F)(F)F)ccc1NC(=O)c1cccc(I)c1C(=O)NC(C)(C)CS(C)(=O)=O
not listed: [14] | [15] | [16] | [17] | [18] | [19]
inactive: all other assays above

Oc1cc(Cl)c(Cl)cc1Cl
active: [15] 38.9 µM | [16] 51.8 µM | [1] 39.7 µM | [2] 46.5 µM | [3] 27.2 µM | [6] 25.9 µM | [8] 26.8 µM
not listed: [9] | [13]
inactive: all other assays above

CC(C)O.CC(C)O.OCCN(CCO)CCO.OCCN(CCO)CCO.[Ti]
active: [8] 6.97 µM
not listed: [5] | [13]
inactive: all other assays above

C#CCOC(=O)/C=C(C)/C=C/CC(C)CCCC(C)C (stereo unspecified)
inactive: [2] | [5] | [7] | [8] | [9] | [10] | [11] | [12]
active: [1] 39.7 µM | [3] 36.9 µM | [4] 96.1 µM | [6] 55.3 µM

ClCc1ccccc1CCl
active: [1] 9.56 µM | [3] 56 µM | [4] 16.6 µM | [6] 59.7 µM | [11] 33.4 µM | [13] 29.5 µM
inactive: [2] | [5] | [7] | [8] | [9] | [10] | [12]

Clc1cccc(Cl)c1Cl
not listed: [13]
inactive: all other assays above

CCOCn1c(-c2ccc(Cl)cc2)c(C#N)c(Br)c1C(F)(F)F
active: [1] 1.2 µM | [4] 8.63 µM | [5] 170 µM | [7] 3.76 µM | [8] 1.1 µM | [9] 0.518 µM | [13] 1.83 µM
inactive: [2] | [3] | [6] | [10] | [11] | [12]

CC(C)=CC1C(C(=O)OCc2cccc(Oc3ccccc3)c2)C1(C)C (stereo unspecified)
active: [4] 22.3 µM
not listed: [14] | [15] | [16] | [17] | [18] | [19]
inactive: all other assays above

OCCN(CCO)CCO
not listed: [5] | [12]
inactive: all other assays above

CC(C)CP(=S)(S)CC(C)C
not listed: [13] | [14] | [15] | [16] | [17] | [18] | [19]
inactive: all other assays above

O=C1c2ccccc2C(=O)C1C(=O)C(c1ccccc1)c1ccc(Cl)cc1 (stereo unspecified)
inactive: [2] | [4] | [7] | [10] | [11]
active: [1] 27.5 µM | [3] 13.7 µM | [5] 8.72 µM | [6] 5.27 µM | [8] 5.02 µM | [9] 8.58 µM | [12] 88.4 µM

CS(=O)(=O)c1ccc(C(=O)C2C(=O)CCCC2=O)c(Cl)c1COCC(F)(F)F
not listed: [13] | [14] | [15] | [16] | [17] | [18] | [19]
inactive: all other assays above
